Inconclusive results are not listed. Where a call stands in place of a potency, no number is given. Activity calls are given as the source filed them. Unless noted, calls come from the whole dose curve; as a rule, active = well fitted curve in the direction sought with a large enough effect; inconclusive = small, poorly fitted or top-dose-only effect, or another doubt; inactive = no such curve, though single readings can be large; an effect the other way counts as inactive or inconclusive.
Experiments:
[1] = target: Tyrosine-protein phosphatase non-receptor type substrate 1 (Homo sapiens) + Leukocyte surface antigen CD47 (Homo sapiens) (UniProt P78324+Q08722); assay: CD47-SIRPalpha protein protein interaction - Alpha assay qHTS validation (AID 1347059);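 note: bead proximity luminescence from CD47 binding SIRPalpha after compound preincubation with SIRPalpha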; note: potency is the fitted concentration of half-maximal effect
How it was run: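 AlphaScreen signal between CD47-His (12.5 nM) and biotin-SIRPalpha (25 nM) soluble extracellular domains, bead-captured via Ni-NTA and streptavidin. Compounds, in 7-point titrations, met SIRPalpha 30 min before CD47; PBS pH 7.4 with 0.05% IGEPAL.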

[2] = target: Parathyroid hormone/parathyroid hormone-related peptide receptor (Homo sapiens) (UniProt Q03431); assay: qHTS for PTHR1 Agonists: Optimization Screen against the NCGC LOPAC library (AID 1347079);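 note: GloSensor cAMP luminescence in HEK-293 GP2 cells expressing human PTHR1 with IBMX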; note: potency is the fitted concentration of half-maximal effect
How it was run: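 Signal increase flags agonism. GP2 cells, derived from HEK-293, express human PTHR1 and a GloSensor cAMP construct.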

[3] = qHTS for Inhibitors of the Functional Ribonucleoprotein Complex (vRNP) of Lassa (LASV) Arenavirus: LASV Primary Screen - GLuc reporter signal (AID 1347082; calls by dose curve; tested in HEK293 reporter line; note: series mostly up to about 57 µM; nearly all actives have a fitted effect of over 60% in size)
[4] = qHTS for Inhibitors of the Functional Ribonucleoprotein Complex (vRNP) of Lassa (LASV) Arenavirus: Viability assay - alamar blue signal for LASV Primary Screen (AID 1347083; calls by dose curve; tested in HEK293 reporter line; note: nearly all actives have a fitted effect of over 80% in size; note: potency is the fitted concentration of half-maximal effect)
[5] = qHTS for Inhibitors of the Functional Ribonucleoprotein Complex (vRNP) of Lymphocytic Choriomeningitis Arenaviruses (LCMV): Viability assay - alamar blue signal for LCMV Primary Screen (AID 1347085; calls by dose curve; tested in HEK293 reporter line; note: nearly all actives have a fitted effect of over 80% in size; note: potency is the fitted concentration of half-maximal effect)
[6] = target: Nucleoprotein (Lymphocytic choriomeningitis virus (strain Armstrong)) (UniProt P09992); assay: qHTS for Inhibitors of the Functional Ribonucleoprotein Complex (vRNP) of Lymphocytic Choriomeningitis Arenaviruses (LCMV): LCMV Primary Screen - GLuc reporter signal (AID 1347086; calls by dose curve; note: nearly all actives have a fitted effect of over 70% in size; note: potency is the fitted concentration of half-maximal effect)
[7] = qHTS of pediatric cancer cell lines to identify multiple opportunities for drug repurposing: Primary screen for TC32 cells (AID 1347089); note: nearly all actives have a fitted effect of over 60% in size
How it was run: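 Luminescent CellTiter-Glo read-out of metabolically active TC32 cells after 48 h compound exposure. Primary: MIPE 11-point, 0.78 nM–46 µM; NPC 8-point, 0.59 nM–46 µM. Confirmatory: 11-point dilutions.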

[8] = qHTS of pediatric cancer cell lines to identify multiple opportunities for drug repurposing: Primary screen for DAOY cells (AID 1347090); note: nearly all actives have a fitted effect of over 55% in size; note: potency is the fitted concentration of half-maximal effect
How it was run: (§1)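 Cell viability, CellTiter-Glo luminescence; 500-1,000 cells/well, 8- or 11-point titration, 48 h compound exposure at 37 degrees C, 5% CO2. Controls: DMSO neutral, bortezomib 2.3 µM final as positive.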

[9] = qHTS of pediatric cancer cell lines to identify multiple opportunities for drug repurposing: Primary screen for SJ-GBM2 cells (AID 1347091)
How it was run: as §1

[10] = qHTS of pediatric cancer cell lines to identify multiple opportunities for drug repurposing: Primary screen for A673 cells (AID 1347092); note: nearly all actives have a fitted effect of over 45% in size; note: potency is the fitted concentration of half-maximal effect
How it was run: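 A673 cells (500-1,000 cells/well in growth media) were pre-incubated 5 h at 37 degrees C, then exposed to compounds for 48 h. Viability was read as CellTiter-Glo luminescence; concentration-response curves came directly from the primary screen.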

Nucleoprotein (Lymphocytic choriomeningitis virus (strain Armstrong)), sequence (P09992 whole entry, looked up): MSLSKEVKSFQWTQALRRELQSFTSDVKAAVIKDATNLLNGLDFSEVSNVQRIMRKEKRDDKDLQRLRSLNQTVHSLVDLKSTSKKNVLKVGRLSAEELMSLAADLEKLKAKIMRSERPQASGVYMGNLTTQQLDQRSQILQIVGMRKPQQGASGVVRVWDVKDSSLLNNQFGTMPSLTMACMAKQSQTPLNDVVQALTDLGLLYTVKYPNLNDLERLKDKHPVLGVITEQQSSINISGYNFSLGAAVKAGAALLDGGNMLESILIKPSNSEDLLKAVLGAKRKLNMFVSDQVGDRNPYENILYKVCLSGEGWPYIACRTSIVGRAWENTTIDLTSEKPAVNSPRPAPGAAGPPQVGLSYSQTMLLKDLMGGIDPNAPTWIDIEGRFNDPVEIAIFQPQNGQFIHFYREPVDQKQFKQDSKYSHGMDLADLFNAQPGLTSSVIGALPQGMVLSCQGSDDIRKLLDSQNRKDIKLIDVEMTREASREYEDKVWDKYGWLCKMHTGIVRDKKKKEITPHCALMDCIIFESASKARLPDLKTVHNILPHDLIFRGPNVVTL
Parathyroid hormone/parathyroid hormone-related peptide receptor (Homo sapiens), sequence (Q03431 whole entry, looked up): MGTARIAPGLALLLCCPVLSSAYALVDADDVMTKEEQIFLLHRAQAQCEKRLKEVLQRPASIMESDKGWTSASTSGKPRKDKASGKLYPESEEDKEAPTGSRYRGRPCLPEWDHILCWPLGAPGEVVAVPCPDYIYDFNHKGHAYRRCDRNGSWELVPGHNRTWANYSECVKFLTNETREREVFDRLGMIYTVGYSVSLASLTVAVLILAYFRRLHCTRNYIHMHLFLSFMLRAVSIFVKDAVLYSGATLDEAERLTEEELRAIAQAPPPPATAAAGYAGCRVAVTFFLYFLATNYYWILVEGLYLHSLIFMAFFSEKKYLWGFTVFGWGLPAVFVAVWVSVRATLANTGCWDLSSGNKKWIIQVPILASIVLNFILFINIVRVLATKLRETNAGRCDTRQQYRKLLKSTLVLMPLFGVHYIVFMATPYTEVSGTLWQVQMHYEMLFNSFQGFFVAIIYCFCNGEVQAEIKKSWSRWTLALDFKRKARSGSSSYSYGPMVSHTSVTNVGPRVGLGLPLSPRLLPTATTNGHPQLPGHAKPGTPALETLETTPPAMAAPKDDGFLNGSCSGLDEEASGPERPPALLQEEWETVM
Tyrosine-protein phosphatase non-receptor type substrate 1 (Homo sapiens) + Leukocyte surface antigen CD47 (Homo sapiens), sequence (P78324 whole entry, looked up, the tested form may be a part): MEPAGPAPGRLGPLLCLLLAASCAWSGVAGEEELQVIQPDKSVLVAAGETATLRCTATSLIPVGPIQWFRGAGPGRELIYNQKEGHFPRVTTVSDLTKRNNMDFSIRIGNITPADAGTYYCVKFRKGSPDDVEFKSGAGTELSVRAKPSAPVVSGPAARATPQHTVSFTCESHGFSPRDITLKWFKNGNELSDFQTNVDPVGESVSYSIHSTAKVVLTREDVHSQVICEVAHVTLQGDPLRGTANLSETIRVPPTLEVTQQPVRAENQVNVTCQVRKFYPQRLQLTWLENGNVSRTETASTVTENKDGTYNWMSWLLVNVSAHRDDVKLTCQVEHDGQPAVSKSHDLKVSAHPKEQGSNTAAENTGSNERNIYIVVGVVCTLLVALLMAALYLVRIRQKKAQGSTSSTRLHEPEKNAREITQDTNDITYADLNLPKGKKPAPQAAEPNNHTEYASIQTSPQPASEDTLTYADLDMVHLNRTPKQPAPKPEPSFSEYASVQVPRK
Tyrosine-protein phosphatase non-receptor type substrate 1 (Homo sapiens) + Leukocyte surface antigen CD47 (Homo sapiens), sequence (Q08722 whole entry, looked up, the tested form may be a part): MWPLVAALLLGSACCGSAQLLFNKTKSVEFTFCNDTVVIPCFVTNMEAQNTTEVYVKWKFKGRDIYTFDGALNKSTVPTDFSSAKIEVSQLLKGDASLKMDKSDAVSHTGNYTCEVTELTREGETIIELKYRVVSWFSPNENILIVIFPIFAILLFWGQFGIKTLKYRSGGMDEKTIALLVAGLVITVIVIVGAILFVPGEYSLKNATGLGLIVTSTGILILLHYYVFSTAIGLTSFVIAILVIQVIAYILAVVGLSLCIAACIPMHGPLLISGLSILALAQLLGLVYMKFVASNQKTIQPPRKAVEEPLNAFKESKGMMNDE

| Compound | Potency [1] | Potency [2] | Potency [3] | Potency [4] | Potency [5] | Potency [6] | outcome [7] | Potency [8] | outcome [9] | Potency [10] |
| --- | --- | --- | --- | --- | --- | --- | --- | --- | --- | --- |
| CC(=O)c1c(O)c(C)c(O)c(Cc2c(O)c3c(c(C(=O)/C=C/c4ccccc4)c2O)OC(C)(C)C=C3)c1O | 16500 nM (active) | inactive | inactive | inactive | inactive | inactive | – | – | – | – |
| NC(=O)COc1c(F)cc(SCCNS(=O)(=O)c2ccccc2)cc1F | inactive | inactive | inactive | inactive | inactive | inactive | – | – | – | – |
| CC(N)Cc1c[nH]c2ccc(OCc3cccs3)cc12 (centres undefined) | inactive | inactive | inactive | inactive | inactive | inactive | – | – | – | – |
| Cc1[nH]c2ccc(O)cc2c1CCN | inactive | inactive | inactive | inactive | inactive | inactive | – | – | – | – |
| O=[N+]([O-])c1cc(O)c(O)c([N+](=O)[O-])c1 | inactive | inactive | inactive | inactive | inactive | inactive | – | – | – | – |
| Oc1ccc2c3c1O[C@H]1c4[nH]c5ccccc5c4C[C@@]4(O)C(C2)N(CC2CC2)CCC314 (some centres undefined) | inactive | inactive | inactive | inactive | inactive | inactive | – | – | – | – |
| CCCn1c(=O)c2[nH]c(C3CCCC3)nc2n(CCCOC(=O)c2ccc(S(=O)(=O)F)cc2)c1=O | inactive | inactive | inactive | inactive | inactive | inactive | – | – | – | – |
| NCCc1c[nH]c2ccc(C(N)=O)cc12 | inactive | inactive | inactive | inactive | inactive | inactive | – | – | – | – |
| C[N+]1(C)CCOC(O)(c2ccc(-c3ccc(C4(O)C[N+](C)(C)CCO4)cc3)cc2)C1 (centres undefined) | inactive | inactive | inactive | inactive | inactive | inactive | – | – | – | – |
| Nc1ccc(CCN2CCN(c3cccc(C(F)(F)F)c3)CC2)cc1 | inactive | inactive | inactive | inactive | inactive | inactive | – | – | – | – |
| CC(C)(O)[C@@H]1C2OC(=O)[C@@H]1[C@]1(O)C[C@H]3O[C@]34C(=O)O[C@H]2[C@]14C (tested in a mixture with another compound) | inactive | inactive | inactive | inactive | inactive | inactive | – | – | – | – |
| Clc1cc(I)cc(Cl)c1NC1=NCCN1 | inactive | inactive | inactive | inactive | inactive | inactive | – | – | – | – |
| COc1ccc2c(c1)C13CCCCC1C(C2)N(C)CC3 (centres undefined) | inactive | inactive | inactive | inactive | inactive | inactive | – | – | – | – |
| C#CCN[C@H](C)Cc1ccccc1 | inactive | inactive | inactive | inactive | inactive | inactive | – | – | – | – |
| CC(N)[C@H](O)c1ccc(O)c(O)c1 (some centres undefined) | inactive | inactive | inactive | inactive | inactive | inactive | – | – | – | – |
| O=S1(=O)N(CCN2CC=C(c3c[nH]c4cc(F)ccc34)CC2)c2cccc3c2N1CCC3 | inactive | inactive | inactive | inactive | inactive | inactive | – | – | – | – |
| c1ccc2cc(CC3=NCCN3)ccc2c1 | inactive | inactive | inactive | inactive | inactive | inactive | – | – | – | – |
| O=[N+]([O-])/C=C/c1ccc2c(c1)OCO2 | inactive | inactive | inactive | – | inactive | inactive | – | – | – | – |
| CP(=O)(O)C1=CCNCC1 | inactive | inactive | inactive | inactive | inactive | inactive | – | – | – | – |

| Compound | Potency [1] | Potency [2] | Potency [3] | Potency [4] | Potency [5] | Potency [6] | outcome [7] | Potency [8] | outcome [9] | Potency [10] |
| --- | --- | --- | --- | --- | --- | --- | --- | --- | --- | --- |
| Cc1c2ccncc2c(C)c2c1[nH]c1ccccc12 | inactive | inactive | inactive | – | – | inactive | – | – | – | – |
| NCC(CP(=O)(O)O)c1ccc(Cl)cc1 (centres undefined) | inactive | 18900 nM (active) | inactive | inactive | inactive | inactive | – | – | – | – |
| Cc1o[nH]c(=O)c1CC(N)C(=O)O (centres undefined) | inactive | inactive | inactive | inactive | inactive | inactive | – | – | – | – |
| O=C1C=CC(=O)C=C1 | inactive | inactive | – | inactive | inactive | – | – | – | – | – |
| c1ccc2c(c1)[I+]c1ccccc1-2 | inactive | inactive | – | 1580 nM (active) | 6310 nM (active) | – | – | – | – | – |
| N[C@@]1(C(=O)O)CC[C@@H](C(=O)O)C1 | inactive | inactive | inactive | inactive | inactive | inactive | – | – | – | – |
| NC(N)=Nc1ccc2[nH]c3c(c2c1)C[C@@]1(O)[C@H]2Cc4ccc(O)c5c4[C@@]1(CCN2CC1CC1)[C@H]3O5 | inactive | inactive | inactive | inactive | inactive | inactive | – | – | – | – |
| NC(=O)c1ccc(OCC(O)CN2CC=C(c3ccc(F)cc3)CC2)cc1 (centres undefined) | inactive | inactive | inactive | inactive | inactive | inactive | – | – | – | – |
| NC(=O)CI | inactive | inactive | inactive | inactive | inactive | inactive | – | – | – | – |
| CC(Cc1ccc(OCC(=O)O)cc1)NCC(O)c1cccc(Cl)c1 (centres undefined) | inactive | inactive | inactive | inactive | inactive | inactive | – | – | – | – |
| COc1ccc2[nH]c3c(c2c1)CCNC3 | – | inactive | inactive | inactive | inactive | inactive | – | – | – | – |
| C=CCN1CCC23c4c5ccc(O)c4O[C@H]2C(=O)CC[C@@]3(O)C1C5 (some centres undefined) | inactive | inactive | inactive | inactive | inactive | inactive | – | – | – | – |
| NC(C(=O)O)c1cc(=O)[nH]o1 (centres undefined) | inactive | inactive | inactive | inactive | inactive | inactive | – | – | – | – |
| NCCc1ccc(S(=O)(=O)F)cc1 | inactive | inactive | inactive | inactive | inactive | inactive | – | – | – | – |
| CCCn1c(C)c(C(=O)c2ccc3ccccc3c2)c2ccccc21 | – | inactive | inactive | inactive | inactive | inactive | – | – | – | – |
| CC12NC(Cc3ccccc31)c1ccccc12 (centres undefined) | inactive | inactive | inactive | inactive | inactive | inactive | – | – | – | – |
| CCCN1CCc2cccc3c2[C@H]1Cc1ccc(O)c(O)c1-3 | inactive | inactive | inactive | inactive | inactive | inactive | – | – | – | – |
| C[N+](C)(C)CC#CCOC(=O)Nc1cccc(Cl)c1 | inactive | inactive | inactive | inactive | inactive | inactive | – | – | – | – |
| c1ccc2c(N3CCNCC3)cccc2c1 | inactive | inactive | inactive | inactive | inactive | inactive | – | – | – | – |

| Compound | Potency [1] | Potency [2] | Potency [3] | Potency [4] | Potency [5] | Potency [6] | outcome [7] | Potency [8] | outcome [9] | Potency [10] |
| --- | --- | --- | --- | --- | --- | --- | --- | --- | --- | --- |
| C[C@@H]1O[C@@H](O[C@H]2C[C@@H](O)[C@]3(CO)[C@@H]4C(CC[C@]3(O)C2)[C@@]2(O)CC[C@H]([C@@H]3COC(=O)C3)[C@@]2(C)C[C@H]4O)[C@H](O)[C@H](O)[C@H]1O (some centres undefined) | inactive | inactive | – | 3980 nM (active) | 2240 nM (active) | 2000 nM (active) | – | – | – | – |
| COc1ccc2c(c1)[C@@]13CCCC[C@H]1[C@@H](C2)NCC3 | – | inactive | inactive | inactive | inactive | inactive | – | – | – | – |
| CCCN(CCC)[C@@H]1CCc2cccc(O)c2C1 | inactive | inactive | inactive | inactive | inactive | inactive | – | – | – | – |
| N#CCCN | inactive | inactive | inactive | inactive | inactive | inactive | – | – | – | – |
| Cc1sc2ccccc2c1CC1=NCCN1 | inactive | inactive | inactive | inactive | inactive | inactive | – | – | – | – |
| CC(C)NP(=O)(NC(C)C)OP(=O)(NC(C)C)NC(C)C | inactive | inactive | inactive | inactive | inactive | inactive | – | – | – | – |
| N[C@@H](Cn1ccc(=O)[nH]c1=O)C(=O)O | – | inactive | inactive | inactive | inactive | inactive | – | – | – | – |
| N=C(N)c1ccc(CS(=O)(=O)F)cc1 | inactive | inactive | inactive | inactive | inactive | inactive | – | – | – | – |
| C[C@H](N)Cc1cccc(C(F)(F)F)c1 | inactive | inactive | inactive | inactive | inactive | inactive | – | – | – | – |
| CN1CCc2cccc(Cl)c2CC1 | inactive | inactive | inactive | inactive | inactive | inactive | – | – | – | – |
| O=C(O)c1cc[c]([Hg][Cl])cc1 | – | inactive | inactive | inactive | inactive | inactive | – | – | – | – |
| C=CCN1CC[C@]23c4c5ccc(O)c4O[C@@H]2/C(=N/N=C2\CC[C@@]4(O)C6Cc7ccc(O)c8c7[C@@]4(CCN6CC=C)[C@@H]2O8)CC[C@@]3(O)C1C5 | – | inactive | inactive | inactive | inactive | inactive | – | – | – | – |
| C[N+]1(C)CCN(c2ccccc2)CC1 | inactive | inactive | inactive | inactive | inactive | inactive | – | – | – | – |
| COc1ccc2c(c1)/C(=C/c1cnc[nH]1)C(=O)N2 | – | inactive | – | – | – | – | – | – | – | – |
| C[C@H](N)CN1CCc2ccc(Br)cc21 | inactive | inactive | inactive | inactive | inactive | inactive | – | – | – | – |
| NC(Cc1ccc(N(CCCl)CCCl)cc1)C(=O)O (centres undefined) | – | inactive | inactive | inactive | inactive | – | – | – | – | – |
| CCCSP(=O)(OCC)SCCC | – | – | – | – | – | – | inactive | inactive | inactive | inactive |
| C[CH2][Hg][S]c1ccccc1C(=O)O | – | – | – | – | – | – | – | 2660 nM (active) | – | 841 nM (active) |
